# From PubChem BioAssay (EPA / NIEHS)
# Inconclusive results are not listed. Active and inactive are the calls of the source. The calls were made as follows: active = hit-call score of the fitted dose curve at least 0.9, where 1 is the maximum; inconclusive = response in the unintended direction; inactive = score below 0.9.
# Legend:
# [1] = molecular target: Luciferin 4-monooxygenase (Photinus pyralis) (UniProt P08659); assay: CCTE_Simmons_QuantiLum_inhib_2: CCTE's Firefly Luciferase Inhibition Assay, Simmons Lab (AID 2283767);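 as to AC50: potency for inhibitors that lower luciferase luminescence relative to DMSO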
# Procedure, shortened: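 Luminescence loss relative to DMSO vehicle defines inhibition; detection reagent containing 150 uM D-luciferin and 147 uM dATP (final, pH 7.8) is injected immediately before each read. Enzyme is preincubated with an 8-point titration (5 nM–87.5 uM final) for 30 min at 37C.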
# [2] = ArunA_Migration_hNP: ArunA Biomedical's Oris Neuroprogenitor (hNP) Cell Migration Assay (AID 2283754)
# Description: ArunA_Migration_hNP is a cell-based, single-readout assay that uses human H9-derived neuroprogenitor stem cells (hNP1). Measurements were taken 72 hours after chemical dosing in a 96-well plate.ArunA_Migration_hNP is an assay component measured from the ArunA_Migration_hNP assay. It is designed to make measurements of cell migration, a form of distribution reporter, as detected with fluorescence intensity signals by HCS Fluorescent Imaging technology. Data from the assay component ArunA_Migration_hNP was analyzed at the endpoint, ArunA_Migration_hNP, in the positive analysis fitting direction relative to DMSO as the negative control and baseline of activity. Using a type of distribution reporter, loss-of-signal activity can be used to understand the cell migration. To generalize the intended target to other relatable targets, this assay endpoint is annotated to the neurodevelopment intended target family, where the subfamily is migration.
# To assess the hNP and hNC migration and cell titer endpoints, 60,000 cells per well were plated onto Matrigel in basal growth medium with LIF and bFGF in a 96-well plate format. Plates were incubated for 16 h at 37C followed by a 72 h exposure to chemical in the test medium. For the migration endpoints, cells were seeded and incubated in presence of 'seeding stoppers' to prevent cell migration and growth into the detection zone. At the beginning of chemical exposure, stoppers were removed, and growth medium was replaced with test medium. In the case of the stopper control wells, stoppers remained in place following replacement of growth medium with test medium. Following 72 -h exposure to the test medium, cells were stained at 37C for 30-60 min with calcein-AM. Cell viability in the detection zone was quantitated using a Flexstation3 microplate reader (ex494 nm/em 517 nm). Corresponding cell titer endpoints were assessed for the hNP and hNC cells using the Promega CellTiter Aqueous One Solution Cell Proliferation Assay (Cat no. G3581; CellTiter 96). Finally, to gain insight into the mechanisms by which cells migrate into the detection zone, Ki-67 expression was quantified for 10 additional chemicals in the hNP and hNC systems. Additionally, cytochalasin D was used as a positive control to inhibit cell migration. Supplementing the AB2 Basal Medium: 1. Decontaminate the external surfaces of all supplement vials and the medium bottle with ethanol or isopropanol. 2. Aseptically open each supplement vial and add the amount indicated below to the basal medium with a pipette. To make 100 ml of complete medium: AB2 Neural Medium 96 mL, ANS Supplement 2 mL, bFGF (50 ug/mL) 40 uL, LIF (10 ug/mL) 100 uL, L-Glutamine (200 mM) 1 mL, Penicillin (5,000 U/mL)/ Streptomycin (5,000 ug/mL) 1 mL. 3. […]
# [3] = ArunA_NOG_NucleusCount: ArunA Biomedical's Neurite Outgrowth (NOG) Assay for Nucleus Count (AID 2283756)
# Procedure, shortened: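 Human H9-derived differentiated neurons were exposed for 48 h right after seeding. Hoechst-stained nuclei gated by size and intensity were counted by automated high-content imaging as viable neurons. Loss of signal vs DMSO.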
# [4] = test system: chicken Androgen Receptor (AR), gene 422165; assay: ATG_chAR_XSP1: Attagene TRANS-FACTORIAL Multi-Species (XSP1) HepG2 Assay for chicken Androgen Receptor (AR) (AID 2283768)
# Procedure, shortened: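 HepG2 cells transiently transfected with multiplexed GAL4-UAS reporter units expressing chimeric chicken AR-Gal4; 3 nM 6-alpha-fluorotestosterone for partial AR stimulation; 24 h after dosing, reporter mRNA by RT-PCR and capillary electrophoresis, gain-of-signal versus DMSO.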
# [5] = test system: zebrafish Androgen Receptor (AR), gene 100005148; assay: ATG_zfAR_XSP1: Attagene TRANS-FACTORIAL Multi-Species (XSP1) HepG2 Assay for zebrafish Androgen Receptor (AR) (AID 2283771)
# Description: ATG_XSP1_multi-species_TRANS is a cell-based, multiplexed assay created by modifying the existing Attagene TRANS-FACTORIAL system to include a panel of nuclear receptors from some or all the following species: human (Homo sapiens), mouse (Mus musculus), frog (Xenopus laevis), zebrafish (Danio rerio), chicken (Gallus gallus), and turtle (Chrysemys picta). The ECOTOX-FACTORIAL format uses HepG2, a human liver cell line, with measurements taken at 24 hours after chemical dosing in a 24-well plate. Xsp1 included 3 nM 6-alpha-fluorotestosterone to partially stimulate the androgen receptor.ATG_zfAR_XSP1 is one of 29 assay components measured or calculated from the ATG_XSP1_multi-species_TRANS assay. It is designed to make measurements of mRNA induction, a form of inducible reporter, as detected with fluorescence intensity signals by Reverse transcription polymerase chain reaction (RT-PCR) and Capillary electrophoresis technology.The assay endpoint ATG_zfAR_XSP1 was analyzed in the positive analysis fitting direction relative to DMSO as the negative control and baseline of activity. […] Furthermore, this assay endpoint can be referred to as a primary readout, because this assay has produced multiple assay endpoints where this one serves a reporter gene function. […]
# [6] = molecular target: zebrafish Estrogen Receptor (ESR1), esr1 (gene 259252) (UniProt P57717); assay: ATG_zfER1_XSP1: Attagene TRANS-FACTORIAL Multi-Species (XSP1) HepG2 Assay for zebrafish Estrogen Receptor (ESR1) (AID 2283772)
# Procedure, shortened: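 HepG2 cells were transiently transfected with multiplexed GAL4-UAS reporter units driven by chimeric NR-GAL4 proteins, dosed for 24 h with 3 nM 6-alpha-fluorotestosterone present, and reporter mRNA quantified by RT-PCR and capillary electrophoresis versus DMSO.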
# [7] = ArunA_Migration_hNC: ArunA Biomedical's Oris Neural Crest (hNC) Cell Migration Assay (AID 2283755)
# Procedure, shortened: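 Human H9-derived neural crest stem cells, 60,000/well on Matrigel, 16 h at 37C, then 72 h chemical exposure after seeding-stopper removal. Migration into detection zone read as calcein-AM fluorescence (ex494/em517), relative to DMSO.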
# [8] = ArunA_NOG_NeuritesPerNeuron: ArunA Biomedical's Neurite Outgrowth (NOG) Assay for Neurites Per Neuron (AID 2283758)
# Procedure, shortened: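 Differentiated human H9-derived neurons exposed to chemicals for 48 h from seeding, then stained with Hoechst and βIII-tubulin/DyLight 488. Automated imaging counted neurites (processes >10 um) per valid neuron; loss of signal versus DMSO scored.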
# [9] = ArunA_NOG_BranchPointsPerNeurite: ArunA Biomedical's Neurite Outgrowth (NOG) Assay for Branch Points Per Neurite (AID 2283759)
# Procedure, shortened: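 Automated image analysis traced neurites (processes >10 um) from valid cell bodies after Hoechst and βIII-tubulin staining. hNN cells from H9 embryonic stem cells, 48 h exposure. Fitted bidirectionally against DMSO.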
# [10] = ArunA_NOG_NeuriteLength: ArunA Biomedical's Neurite Outgrowth (NOG) Assay for Neurite Length (AID 2283757)
# Procedure, shortened: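 Differentiated human H9-derived neurons were exposed for 48 h from seeding, then stained with Hoechst and βIII-tubulin. Automated high-content imaging gave total neurite length per valid neuron, counting processes >10 um. Loss of signal was scored versus DMSO.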
# Luciferin 4-monooxygenase (Photinus pyralis), sequence (P08659 whole entry, looked up): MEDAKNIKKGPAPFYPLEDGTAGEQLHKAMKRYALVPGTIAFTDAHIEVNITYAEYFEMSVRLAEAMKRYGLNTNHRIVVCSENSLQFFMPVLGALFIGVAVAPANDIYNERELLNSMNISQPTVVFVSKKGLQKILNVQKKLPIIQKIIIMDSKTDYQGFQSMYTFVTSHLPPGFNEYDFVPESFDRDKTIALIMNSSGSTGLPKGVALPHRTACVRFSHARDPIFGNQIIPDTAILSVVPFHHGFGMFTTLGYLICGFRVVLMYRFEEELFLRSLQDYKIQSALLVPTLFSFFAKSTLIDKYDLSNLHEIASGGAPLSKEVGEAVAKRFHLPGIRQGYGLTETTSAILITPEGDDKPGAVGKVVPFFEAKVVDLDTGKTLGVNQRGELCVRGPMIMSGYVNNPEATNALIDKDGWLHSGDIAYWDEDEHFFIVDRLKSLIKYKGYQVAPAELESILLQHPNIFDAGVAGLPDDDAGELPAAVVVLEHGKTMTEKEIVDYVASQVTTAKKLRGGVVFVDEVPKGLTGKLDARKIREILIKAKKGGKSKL
# zebrafish Estrogen Receptor (ESR1), esr1 (gene 259252), sequence (P57717 whole entry, looked up, the tested form may be a part): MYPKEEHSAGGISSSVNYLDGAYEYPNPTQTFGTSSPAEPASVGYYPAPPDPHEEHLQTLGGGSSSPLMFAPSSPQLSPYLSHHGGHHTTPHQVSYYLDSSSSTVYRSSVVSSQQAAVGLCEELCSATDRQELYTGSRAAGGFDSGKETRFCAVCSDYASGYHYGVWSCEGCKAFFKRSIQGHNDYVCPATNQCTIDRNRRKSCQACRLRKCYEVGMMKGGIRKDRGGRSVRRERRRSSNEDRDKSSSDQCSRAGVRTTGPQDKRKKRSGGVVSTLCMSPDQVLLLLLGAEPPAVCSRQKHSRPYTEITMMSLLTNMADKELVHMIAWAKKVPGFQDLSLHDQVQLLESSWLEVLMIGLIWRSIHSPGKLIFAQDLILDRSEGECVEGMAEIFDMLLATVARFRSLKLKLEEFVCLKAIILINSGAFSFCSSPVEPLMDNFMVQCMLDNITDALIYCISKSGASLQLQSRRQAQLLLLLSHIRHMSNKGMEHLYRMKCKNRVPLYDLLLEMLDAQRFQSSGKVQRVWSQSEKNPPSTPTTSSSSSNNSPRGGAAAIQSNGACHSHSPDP
compound,measurement,setting,value
O=c1ssc(Cl)c1Cl,AC50,[1],18 µM (active)
O=P(Oc1ccccc1)(Oc1ccccc1)Oc1ccccc1,outcome,[2],inactive
same,outcome,[3],inactive
same,outcome,[4],inactive
same,outcome,[5],inactive
same,outcome,[6],inactive
Nc1ccc(Cl)cc1,outcome,[1],inactive
Nc1ccc2ccccc2c1,AC50,[1],53.8 µM (active)
Cc1ccc(N)cc1N,outcome,[2],inactive
same,AC50,[7],55.6 µM (active)
same,outcome,[3],inactive
same,outcome,[8],inactive
same,outcome,[9],inactive
same,AC50,[1],21.6 µM (active)
CCOP(=S)(Oc1ccc([N+](=O)[O-])cc1)c1ccccc1 (configuration not stated),outcome,[1],inactive
c1ccc(OP(Oc2ccccc2)Oc2ccccc2)cc1,outcome,[1],inactive
CCCCC(CC)COP(=O)(Oc1ccccc1)Oc1ccccc1 (configuration not stated),outcome,[2],inactive
same,outcome,[7],inactive
same,outcome,[3],inactive
[N-]=[N+]=[N-],outcome,[1],inactive
CCOP(=S)(OCC)SCSCC,outcome,[1],inactive
CC(C)(C)c1ccc(O)cc1,outcome,[1],inactive
O=C(O)C1C(C(=O)O)C2(Cl)C(Cl)=C(Cl)C1(Cl)C2(Cl)Cl (configuration not stated),outcome,[2],inactive
same,outcome,[7],inactive
same,outcome,[10],inactive
same,outcome,[8],inactive
same,outcome,[9],inactive
CCC(C)(C)c1ccc(O)cc1,outcome,[1],inactive
CCCCc1ccc(O)cc1,outcome,[1],inactive
CCC1(c2ccccc2)C(=O)N=C(O)NC1=O (configuration not stated),outcome,[1],inactive
O=S(=O)(c1ccc(O)cc1)c1ccc(O)cc1,outcome,[1],inactive
O=S1(=O)OCC2C(CO1)C1(Cl)C(Cl)=C(Cl)C2(Cl)C1(Cl)Cl (configuration not stated),AC50,[1],31.9 µM (active)
CCCCN(CC)C(=O)SCCC,outcome,[1],inactive
c1ccc2c(c1)Nc1ccccc1S2,outcome,[1],inactive
Cc1cccc(N)c1,outcome,[1],inactive
CCCCCCCc1ccc(O)cc1,AC50,[1],43.6 µM (active)
Nc1cc2c3c(c1)C(c1ccccc1)=N[C@@H](NC(=O)c1cccnc1)C(=O)N3CC2,outcome,[1],inactive
